# Source: PubChem BioAssay
# Shown are actives, neighbours in structure and some others; about 19% of the full set was active somewhere.
# ELG1 repair inh = qHTS screen for small molecules that inhibit ELG1-dependent DNA repair in human embryonic kidney (HEK293T) cells expressing luciferase-tagged ELG1; HEK293T ELG1-luciferase reporter, luminescence, 16 h; DNA damage induced by 5-fluorouridine; Potency, µM (titrated, usually from 46.1 µM), inactives show at the top dose activity change, negative = inhibition, hits mostly inhibitors; 2.3% of 330,000 active; AID 504467, 2011; also: potency is read from the fitted curve at half-maximal effect; nearly all actives have a fitted effect of over 55% in size
#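 In this reporter screen, reduction of luminescence relative to DMSO vehicle indicated activity. Compounds and 5-fluorouridine were added together to 2,000 cells per well, incubated for 16 hr at 37 °C, then developed with ONE-Glo.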
# IL1B secr inh = qHTS for Inhibitors of Inflammasome Signaling: IL-1-beta AlphaLISA Primary Screen; 4.7% of 360,000 active; activity change, % at 57.5 µM; THP-1 LPS/ATP IL-1B secretion, AlphaLISA, 16 h; hits give low values; AID 743279, 2014; in the data active = activity change below about -50%; inconclusive = mostly about -30% to -49%
#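 THP-1 cells pretreated 1 hr with compounds (up to 57.5 uM final), then stimulated with LPS (250 ng/mL final) plus ATP (1.25 mM final); secreted IL-1B measured by AlphaLISA after 16 hr, decreased signal indicating inhibition.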
# HT1080NT lethal = qHTS for induction of synthetic lethality in tumor cells producing 2HG: qHTS for the HT-1080-NT fibrosarcoma cell line | 1.6% of 360,000 active | AID 686970, 2013 | HT-1080-NT fibrosarcoma viability, CellTiter-Glo ATP luminescence, 48 h | Potency, µM (titrated, usually from 46.1 µM), for the others: top-dose activity, negative = less viability, hits mostly cytotoxic;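 also: NT is the 2HG producing partner of a matched IDH1 knockdown line; potency is read from the fitted curve at half-maximal effect; 0% = DMSO-treated cells and -100% = media-only wells without cells; nearly all actives have a fitted effect of over 55% in size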
#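 Fibrosarcoma NT cells, 750 per well in 5% FBS RPMI, were exposed to compound for 48 hours. Viability: CellTiter-Glo luminescence.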
# HT1080 IDH1KD tx = qHTS for induction of synthetic lethality in tumor cells producing 2HG: qHTS for the HT-1080-IDH1KD cell line. HT-1080 IDH1 knockdown viability, ATP luminescence, 48 h. AID 686971, 2013. 2% of 360,000 active. Potency, µM (highest dose often 46.1 µM), for inactives: top-dose activity, negative = toxicity, hits mostly cytotoxic;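 also: potency is read from the fitted curve at half-maximal effect; 0% = DMSO wells and -100% = cell-free medium wells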
#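 IDH1KD HT-1080 cells, 750/well, RPMI + 5% FBS; compound pinned after 2 h settling; 48 h, 37 °C; CellTiter-Glo luminescence; % activity normalised to DMSO and no-cell wells; curves fitted, classed by r2 and efficacy.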
# DT40 TDP1 no CPT = qHTS for Inhibitors of human tyrosyl-DNA phosphodiesterase 1 (TDP1): qHTS in cells in absence of CPT. 15% of 420,000 active. Potency, µM (highest dose often 46.2 µM), for inactives: at the highest dose activity change, negative = growth inhibition, usual class: inhibitors. DT40 Tdp1-/- hTDP1 cells, no CPT, ATP luminescence, 48 h; also: potency is read from the fitted curve at half-maximal effect; nearly all actives have a fitted effect of over 55% in size
#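 Cells were dispensed at 400 per well, compounds added by pin tool, plates incubated ≥48 hr at 37 °C, then CellTiter-Glo added for 30 min at room temperature before luminescence reading. Line: DT40 Tdp1-/- complemented with hTDP1; camptothecin omitted.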
# TDP1 cell CPT = qHTS for Inhibitors of human tyrosyl-DNA phosphodiesterase 1 (TDP1): qHTS in cells in presence of CPT | chicken DT40 Tdp1-/-;hTDP1 cells + 20 nM CPT, ATP luminescence, 48 h | AID 686979, 2013 | 12% of 420,000 active | Potency, µM (top dose mostly 46.2 µM), for the others: at the top dose activity change, negative = growth inhibition, usual class: inhibitors; also: potency is read from the fitted curve at half-maximal effect; nearly all actives have a fitted effect of over 55% in size
#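 Chicken DT40 Tdp1-/- cells stably complemented with human TDP1 were seeded at 400 cells/well in medium containing 20 nM camptothecin, exposed to pin-transferred compounds, and grown at 37 °C for at least 48 hr. Viability was read as ATP luminescence.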
# The depositor's hits bear a star; ? = inconclusive; · = not tested or not shown; [ ] = remark or other dose. Unless noted, calls follow the shape of the dose curve; as a rule, active = well fitted curve in the direction sought with a large enough effect; inconclusive = small, poorly fitted or top-dose-only effect, or another doubt; inactive = no such curve, though single readings can be large; an effect the other way counts as inactive or inconclusive. Unless noted, % is scaled to controls: 0 for no effect and ±100 for the full control effect.
SMILES,ELG1 repair inh,IL1B secr inh,HT1080NT lethal,HT1080 IDH1KD tx,DT40 TDP1 no CPT,TDP1 cell CPT
O=C1Nc2ccccc2N(C(=O)c2ccc3ccccc3c2)C1c1nc2ccccc2[nH]1 (stereo not drawn),·,-2,?,?,21µM*,10µM*
COc1ccc(/C=C/C(=O)Nc2ccccc2C(=O)NCC(c2ccc(OC)cc2)N(C)C)cc1 (stereo not drawn),?,-78*,?,?,23µM*,18µM*
CC(=O)c1cccc(-c2ccnc3c2CC(C(=O)NCc2cccs2)O3)c1 (stereo not drawn),·,90,?,?,0.73µM*,0.73µM*
c1cc(-c2ccc(N3CCOCC3)cc2)n2ccnc2c1,·,36,1%,12%,?,?
Cc1cccc(Cn2c(SCc3ccc(C(=O)NCc4cccs4)cc3)nc3ccncc32)c1,·,·,·,·,23µM*,?
Cc1cc(/C=C2\SC(=O)NC2=O)c(C)n1-c1ccc(N2CCOCC2)cc1,-21%,54,18%,-7%,?,?
CCCC1=NCCn2cccc21,0%,10,7%,16%,-4%,-9%
CCc1c(C)nc2nncn2c1NCc1ccccc1,·,·,·,·,16µM*,?
CC(=O)c1sc(-c2ccc(F)cc2)cc1NS(=O)(=O)c1ccccc1,-4%,30,6%,11%,-13%,-7%
Cc1ccc(SC(CC(=O)c2ccc(F)cc2)C(=O)O)cc1 (stereo not drawn),-11%,-96*,0%,0%,26µM*,?
COc1cccc(C(c2sc3nc(-c4ccco4)nn3c2O)N2CCN(c3ccccc3F)CC2)c1 (stereo not drawn),·,·,·,·,-23%,-24%
CC(C)=CCC/C(C)=C/CC/C(C)=C/CCC1(C)CCc2cc(O)ccc2O1 (stereo not drawn),·,·,5%,15%,?,?
COc1ccc(N2CCN(C(=O)Cn3cnc4sc(C)c(S(=O)(=O)N5CCC(C)CC5)c4c3=O)CC2)cc1,·,·,·,·,23µM*,?
COc1ccc2oc(C(=O)OC(C)C(=O)N3CCC(C)CC3)c(C)c2c1 (stereo not drawn),?,-3,-3%,-5%,15µM*,?
COC(=O)c1cn(CC(=O)Nc2ccccc2C)c2ccccc12,-7%,-3,-3%,-3%,-17%,-3%
CC(Oc1ccc2c(c1)oc(=O)c1ccccc12)C(=O)NCCN1CCOCC1 (stereo not drawn),18%,-13,0%,-14%,8%,-23%
O=C(NCC(=O)N1CCN(c2ccccc2O)CC1)c1ccc2c(c1)OCO2,-11%,?,-4%,-1%,4%,-11%
O=C(COc1ccc2ccccc2c1)Nc1ccc(Cc2ccncc2)cc1,-27%,18,-19%,-10%,?,?
COc1cc(NC(=O)COc2cccc3c2OC(C)(C)C3)cc(OC)c1OC,13µM*,0,-1%,-1%,8.2µM*,13µM*
CCOCCN1CCN(C2c3ccccc3CSc3ccccc32)CC1 (stereo not drawn),·,-74*,?,?,?,?
CCCCNC(=O)Nc1ccc(C2SCCS2)cc1,?,·,-20%,-12%,16µM*,?
COc1cc(NC(=O)C2CC(c3ccccc3O)=NO2)cc(OC)c1OC (stereo not drawn),·,-25,0%,-1%,?,-21%
Cc1ccc(C(=O)Nc2ccc3nc(N4CCCCC4)cc(C)c3c2)cc1F,·,·,·,·,23µM*,?
O=C1NC(=O)C2(CCCC2C(=O)O)N1 (stereo not drawn),·,19,7%,4%,0%,1%
